# Sampled rows, rich in hits. Any-hit rate of the full collection: about 0.74%.
# p97 inhibitor – human p97 ATPase inhibition. recombinant p97 ATPase, Kinase-Glo ATP luminescence, 3 h. inhibition, % at 8 µM. P55072. AID 1481. actives 0.42% (n = 220,000); in the data active means inhibition above about 15%;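 further: 0% = DMSO vehicle and 100% = wells lacking enzyme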
# LYPLA1 inh – LYPLA1 (human) inhibition in PME1 counter-screen; inhibition, % at 5.9 µM; O75608; recombinant LYPLA1, FP-Rh probe fluorescence polarization; actives 0.16% (n = 320,000);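 active means inhibition above the mean of all tested compounds plus 3 SD, set per campaign, cut at about 14% in these data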;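 further: inhibitors block serine hydrolase probe labeling of LYPLA1 so polarization falls; 0% = enzyme with DMSO and 100% = wells lacking LYPLA1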
# DTT redox prof – compounds producing H2O2 with reducing agent – biochemical, NIH compound library profiling, artefact control for MLSCN library redox annotation, primary screen. DTT-dependent redox cycling H2O2, phenol red/HRP absorbance; 100% = 100 µM peroxide control, 0% = buffer. actives 0.03% (n = 200,000). AID 878. activation, % at 10 µM;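 active means activation of at least 50% relative to the plate's high and low controls in the primary single-dose screen; inactive means activation below 50%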;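 further: compound incubated with DTT at 0.8 mM final as the reducing agent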
# LYPLA2 inh – counter-screen for PME1 inhibitors: inhibitors of human LYPLA2. O95372. recombinant LYPLA2, FP-Rh probe fluorescence polarization. inhibition, % at 5.9 µM. actives 0.38% (n = 320,000). AID 2177;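 active means inhibition above the screen-wide mean plus 3 SD, limit set per campaign, cut at about 26% in these data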;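 further: 0% = LYPLA2 with DMSO and 100% = wells lacking LYPLA2 enzyme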
# Target sequence (O95372 whole entry, looked up): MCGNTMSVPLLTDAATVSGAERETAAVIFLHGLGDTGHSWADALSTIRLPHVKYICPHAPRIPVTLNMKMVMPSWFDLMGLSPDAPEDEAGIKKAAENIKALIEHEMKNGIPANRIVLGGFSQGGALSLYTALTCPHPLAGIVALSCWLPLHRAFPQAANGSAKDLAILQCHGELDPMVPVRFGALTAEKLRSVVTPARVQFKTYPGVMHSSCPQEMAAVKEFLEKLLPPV
# LYPLA1 confirm – LYPLA1 (human) inhibition, confirmation counter-screen | shares compounds with LYPLA1 inh | recombinant LYPLA1, FP-Rh probe fluorescence polarization | inhibition, % at 5.9 µM | actives 69% (n = 480) | AID 2233;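 active means mean inhibition across replicates above the hit cutoff set in the primary screen, cut at about 15% in these data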;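 further: loss of FP-Rh probe labeling of LYPLA1 seen as lower polarization; 0% = LYPLA1 with DMSO and 100% = wells lacking LYPLA1 enzyme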
# Numbers without * were called inactive; · = no result shown; + = active, no number.
SMILES,p97 inhibitor,LYPLA1 inh,DTT redox prof,LYPLA2 inh,LYPLA1 confirm
CCOC(=O)N1CCC(C(=O)NNC(=O)c2ccc(Cl)cc2Cl)CC1,·,-1,·,0,·
CC(=O)Nc1ccc(S(=O)(=O)Nc2ccc(Cc3ccncc3)cc2)cc1,·,41*,·,9,54*
Cc1noc(C)c1COC(=O)c1ccc(S(=O)(=O)N2CCCCC2)cc1,-2,1,-1,2,·
COc1cccc(NC(=O)C(=O)N/N=C(\C)CC(=O)Nc2ccc(NC(C)=O)cc2)c1,·,5,·,12,·
COc1cccc(N=C2NC(=O)/C(=C/c3cc([N+](=O)[O-])ccc3O)S2)c1,·,17*,·,-1,41*
O=C(O)c1ccc(CSc2nc3ccccc3c(=O)n2-c2ccccc2)cc1,·,17*,·,22,27*
Cc1cc(C)n(-c2nc(NC(C)(C)C)nc(NC(C)(C)C)n2)n1,3,-1,18,4,·
CC12COC3(C(=O)Nc4ccc5ccccc5c4)CC1CCC32C (centres undefined),4,-2,0,1,·
CCN(CC)S(=O)(=O)c1cccc(-c2nnc(SCCOc3ccccc3)o2)c1,-6,41*,-1,1,51*
O=C(NCCC1=CCCCC1)C1CCN(S(=O)(=O)c2ccccc2C(F)(F)F)CC1,·,4,·,5,·
N#C/C(=C(/O)c1ccc([N+](=O)[O-])o1)c1nc2ccccc2[nH]1,6,1,·,7,·
COC(=O)c1ccc(COc2ccccc2/C=C(\C#N)C(=O)Nc2ccc(C)cc2C)cc1,5,16*,1,5,-4
Cc1noc(NS(=O)(=O)c2ccc(N/C=C\C(=O)c3ccc(Br)cc3)cc2)c1C,-2,16*,0,8,34*
O=[N+]([O-])c1ccc(-c2n(-c3ccccn3)c3ccccc3[n+]2-c2ccccn2)cc1,2,0,·,5,·
c1ccc2[nH]c(CN3CCN(c4ncnc5c4oc4ccccc45)CC3)nc2c1,9,17*,1,4,18*
C/C(=N/NC(=O)c1cc2ccccc2cc1O)C1C(=O)c2ccccc2C1=O,10,63*,0,24,57*
O=C(O)c1ccc(N/N=C/c2cc3cc4c(cc3nc2Cl)OCCO4)cc1,-3,4,·,10,·
CCOc1ccc(C(=O)/C=C/Nc2ccc(S(=O)(=O)Nc3onc(C)c3C)cc2)cc1,2,4,0,8,·
Cc1ccc(CNC(=O)C2CCN(S(=O)(=O)c3ccc4c(c3)CC(C)N4C(=O)C3CCC3)CC2)o1 (centres undefined),·,16*,·,12,19*
Cc1noc(NS(=O)(=O)c2ccc(NC(=O)Nc3ccc(Cl)c(Cl)c3)cc2)c1C,1,35*,0,14,2
COc1ccccc1C(=O)Nc1ccc2c(c1)nc1n2CCN(Cc2ccccc2)C1,13,28*,0,11,4
CN1/C(=C\C=C2/C(=O)Oc3ccccc3C2=O)C(C)(C)c2ccccc21,4,51*,0,-213,-60
Cc1ccc(-n2c(C)cc(C(=S)N3CCOCC3)c2C)cc1C,-1,0,2,0,·
Cc1cccc(C(=O)NC(NCc2ccco2)C(Cl)(Cl)Cl)c1 (centres undefined),1,17*,-4,5,4
Cc1cc2oc(C(=O)Nc3ccc(S(=O)(=O)Nc4onc(C)c4C)cc3)cc(=O)c2cc1Cl,0,20*,·,9,22*
SMILES,p97 inhibitor,LYPLA1 inh,DTT redox prof,LYPLA2 inh,LYPLA1 confirm
Nc1cc(=O)[nH]c(SCC(=O)Nc2ccc(Cl)c(Cl)c2)n1,3,15*,-2,-1,21*
Cc1ccsc1C1Nc2ccc3ncccc3c2C2=C1C(=O)CC(C)(C)C2 (centres undefined),3,16*,1,11,11
CCN(CC)S(=O)(=O)c1ccc(C(=O)NNC(=O)C2CCN(S(=O)(=O)c3ccc(Cl)cc3)CC2)cc1,5,1,0,2,·
O=C1NC(=S)S/C1=C\c1coc2ccccc2c1=O,4,17*,-1,7,-2
O=C1NC(=Nc2ccccc2Cl)S/C1=C\c1cc([N+](=O)[O-])ccc1O,·,27*,·,4,31*
C=C1C(=O)[C@@]23[C@H](O)C[C@@H]4C(C)(C)CC[C@H](O)[C@@]4(C)[C@@H]2CC[C@@H]1[C@H]3O,4,-2,1,-1,·
CC(NC(=O)c1ccccc1)C(=O)N/N=C/c1ccc(O)cc1 (centres undefined),0,-4,-1,-7,·
Nc1c(Cl)cc(-c2[nH]c3cc(C(=O)NCCO)ccc3c(=O)c2O)cc1Cl,·,-21,·,-26,·
CN(C)CCCOc1nc2c(c(=O)n(C)c(=O)n2C)n1C,-4,-2,1,-8,·
COc1ccc(N2CCN(C(=O)CSc3ccc(C)cc3)CC2)cc1,4,1,-1,10,·

# Screening data (PubChem)
